The source of these data is PubChem BioAssay (NCI).

This is part of a sample that, as a whole, favours compounds with a hit. Of some 83,000 tested, about 20% had one in any assay.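 Single-dose data. Exposure time 48 hours. Values below 10 considered active.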 Unmarked numbers belong to inactive results. Calls of active or inactive are those of the source.

The first assay relates to SW-620 colon. The assay can be described thus: NCI-60 one-dose screen, 48 h (100 = growth as untreated, 0 = no growth, -100 = all killed). The note with it: 10 µM unless noted.
Turning to `O=C(N/N=C\c1ccc(-c2ccc(Br)cc2)o1)c1cc2oc(-c3cccc(C(F)(F)F)c3)cc2[nH]1`, the growth was 118%.
The same measure, in the same setting: to `COC(=O)c1ccc2[nH]c(O)c(C(=Nc3ccc(N(C)C(=O)CN4CCN(C)CC4)cc3)c3ccc(N)cc3)c2c1` belongs 70.3%; to `COC(=O)c1ccc(C(=Nc2ccc(N(C)C(=O)CN3CCN(C)CC3)cc2)c2c(O)[nH]c3ccc(C(=O)OC)cc23)cc1`, 18.9%; to `Cc1ccc(C(C)C)c(OCc2ccc(C(=O)N/N=C/c3cccc(O)c3O)cc2)c1`, 47.8%.
On the same count and under the same terms, to `O=C1Nc2c(c(=O)n(-c3ccccc3)c3ccccc23)C(c2ccc(Cl)cc2)N1` (stereo not drawn) belongs 98%; to `O=c1c2c(c3ccccc3n1-c1ccccc1)NC(=S)NC2c1ccccc1` (stereo not drawn), 107%.
Consider `COC(=O)c1ccc2[nH]c(O)c(C(=Nc3ccc(N(C)C(=O)CN4CCN(C)CC4)cc3)c3ccc(CCO)cc3)c2c1`, for which the growth was 27.9%.
Same read-out and setting: as for `CCCCn1c(Cc2ccc(OC)cc2)nc2cc(OC)c(OC)cc2c1=O`, the figure is 92.5%; as for `Cc1[nH]n(C(=S)Nc2nc3cc(Cl)c(F)cc3s2)c(=O)c1N=Nc1ccc(F)c(Cl)c1`, 102%.
Still for that read-out and setting: to `Clc1ccc(N/N=C(\c2ccccc2)c2ccccn2)nc1` belongs 27.2%.
Still for that read-out and setting: to `c1ccc(Nc2ncc3c(n2)-c2cccn2CC3)cc1` belongs 102%; to `C=CCC(CCC(CC=C)C(=O)OCC)C(=O)OCC` (stereo not drawn), 103%; to `O=[N+]([O-])c1ccc(-c2ncc(-c3ccc(O)cc3O)[nH]2)cc1`, 106%.
Regarding `CC(=O)OC1/C=C\CC/C=C\C1` (stereo not drawn), the growth is 101%.
On to `CCN(CC)CCCNc1c2ccc(Cl)cc2nc2ccc(OC)cc12`, for which the growth is 3.44% (active).
For the compound `COc1cc(-c2nn(-c3ccc(NC(=O)Nc4cc(C(F)(F)F)cc(C(F)(F)F)c4)cc3)cc2-c2ccncc2)ccc1Cl`, the growth was 13.9%.
In the case of `CC(=O)Nc1nc(C)c(C(=O)NN)s1`, the growth was 97.4%.
Take `CC/C(=N\Nc1nc2ccccc2n1C)c1ccccn1`: the growth was 30%.
As to `CC(=O)OCC1O[C@@H](OC(C)=O)[C@@H](NC(=O)NS(=O)(=O)c2ccccc2)C(OC(C)=O)[C@@H]1OC(C)=O` (stereo partly drawn), the growth was 111%.
The same measure, in the same setting: to `Cc1nc2c(nnn2-c2ccccc2)c2nc(-c3ccccc3)oc(=O)c12` belongs 109%; to `CCc1ccc(C(=Nc2ccc(N(C)C(=O)CN3CCN(C)CC3)cc2)c2c(O)[nH]c3ccc(C(=O)OC)cc23)cc1`, -67.3% (active); to `C=C[C@]1(C)C=C2C(=O)[C@@]3(O)OC[C@@]4(CCCC(C)(C)C43O)C2(O)C(O)C1` (stereo partly drawn), -57.7% (active).
With `CCOC(=O)c1c2c(cn1Cc1ccccc1)-c1oncc1CC2`, the growth was 103%.

For a further assay, the system named is MCF7 breast. The description is as above. Conditions: 10 µM unless noted.
For `O=C(Nc1ccc(-n2cc(-c3ccncc3)c(-c3ccc(Cl)c(O)c3)n2)cc1)c1cc(C(F)(F)F)cc(C(F)(F)F)c1`, the growth was 30.3%.
Same read-out and setting: to `COc1ccc(C2CC(=O)c3c(O)cc(OC4OC(COC5OC(C)C(O)C(O)C5O)C(O)C(O)C4O)cc3O2)cc1O` (stereo not drawn) belongs 95.1%.
As for `O=C(NCCNCCO)c1cc([N+](=O)[O-])cc([N+](=O)[O-])c1O`, the growth was 102%.
Consider `O=Nc1ccc(O)c2ccccc12`, for which the growth is -37.8% (active).
Turning to `CC(=O)N1CCN(CCNC(=O)n2cc(-c3ccncc3)c(-c3ccc(O)c(Cl)c3)n2)CC1`, the growth was 102%.
For the compound `NC(=O)c1c(Nc2ccccc2)nn2cc(-c3nc4ccccc4s3)c(N)nc12`, the growth is 81.4%.
Same read-out and setting: as for `CC(O)CN(CCO)CCN(CCO)CC(C)O` (stereo not drawn), the figure is 94.5%.
The same measure, in the same setting: as for `COC(=O)c1ccc2[nH]c(O)c(C(=Nc3ccc(N(C)C(=O)CN4CCN(C)CC4)cc3)c3ccc(OC)cc3)c2c1`, the figure is 23.9%; as for `c1ccc(C(=NNc2nc3ccccc3o2)c2ccccn2)nc1`, 6.93% (active); as for `COC(=O)C(Cc1cnc[nH]1)N1CC(=O)N2[C@@H](c3ccccc3)SC[C@H]2C1=O` (stereo partly drawn), 106%.
Still for that read-out and setting: to `COC(=O)c1ccc2[nH]c(O)c(C(=Nc3ccc(N(C)C(=O)CN4CCN(C)CC4)cc3)c3ccc4c(c3)OCO4)c2c1` belongs 11.1%; to `Cc1ccc(NCc2cn(-c3ccc(C(=O)O)cc3)nc2-c2ccc(C(=O)O)cc2)cc1`, 93.6%; to `O=C(c1ccccc1)c1ccccc1-c1ccccc1`, 18.1%.
As to `CCCCCCC(C(=O)OCC)(C(=O)OCC)C1CCCCCC1`, the growth was 96.3%.
Still for that read-out and setting: as for `COC(=O)c1ccc2[nH]c(O)c(C(=Nc3ccc(N(C)C(=O)CN4CCN(C)CC4)cc3)c3ccc([N+](=O)[O-])cc3)c2c1`, the figure is 30.6%; as for `O=C1OC(c2ccc(-c3ccccc3)cc2)=C/C1=C/c1c2ccccc2cc2ccccc12`, 83.9%.
On the same count and under the same terms, to `O=C(O)c1ccc(-c2nn(-c3ccc(C(=O)O)cc3)cc2CNc2ccc(Br)cc2)cc1` belongs 90.3%.
Still for that read-out and setting: to `O=C(N/N=C\c1ccc(-c2ccc(Br)cc2)o1)c1cc2oc(-c3cccc(C(F)(F)F)c3)cc2[nH]1` belongs 89.9%; to `COC(=O)c1ccc2[nH]c(O)c(C(=Nc3ccc(N(C)C(=O)CN4CCN(C)CC4)cc3)c3ccc(N)cc3)c2c1`, 40.7%.
Regarding `COC(=O)c1ccc(C(=Nc2ccc(N(C)C(=O)CN3CCN(C)CC3)cc2)c2c(O)[nH]c3ccc(C(=O)OC)cc23)cc1`, the growth is 23.5%.
Still for that read-out and setting: as for `Cc1ccc(C(C)C)c(OCc2ccc(C(=O)N/N=C/c3cccc(O)c3O)cc2)c1`, the figure is 15.1%; as for `O=C1Nc2c(c(=O)n(-c3ccccc3)c3ccccc23)C(c2ccc(Cl)cc2)N1` (stereo not drawn), 91.1%.
Same read-out and setting: to `O=c1c2c(c3ccccc3n1-c1ccccc1)NC(=S)NC2c1ccccc1` (stereo not drawn) belongs 42.3%; to `COC(=O)c1ccc2[nH]c(O)c(C(=Nc3ccc(N(C)C(=O)CN4CCN(C)CC4)cc3)c3ccc(CCO)cc3)c2c1`, 26.3%.
Same read-out and setting: to `CCCCn1c(Cc2ccc(OC)cc2)nc2cc(OC)c(OC)cc2c1=O` belongs 81.3%; to `Cc1[nH]n(C(=S)Nc2nc3cc(Cl)c(F)cc3s2)c(=O)c1N=Nc1ccc(F)c(Cl)c1`, 80.8%.
Take `Clc1ccc(N/N=C(\c2ccccc2)c2ccccn2)nc1`: the growth was 3.62% (active).
Regarding `c1ccc(Nc2ncc3c(n2)-c2cccn2CC3)cc1`, the growth is 13.4%.
Same read-out and setting: to `C=CCC(CCC(CC=C)C(=O)OCC)C(=O)OCC` (stereo not drawn) belongs 89.6%; to `O=[N+]([O-])c1ccc(-c2ncc(-c3ccc(O)cc3O)[nH]2)cc1`, 90.3%.
As to `CC(=O)OC1/C=C\CC/C=C\C1` (stereo not drawn), the growth was 106%.
The same measure, in the same setting: to `CCN(CC)CCCNc1c2ccc(Cl)cc2nc2ccc(OC)cc12` belongs -16.4% (active); to `COc1cc(-c2nn(-c3ccc(NC(=O)Nc4cc(C(F)(F)F)cc(C(F)(F)F)c4)cc3)cc2-c2ccncc2)ccc1Cl`, -4.41% (active); to `CC(=O)Nc1nc(C)c(C(=O)NN)s1`, 99.1%.
In the case of `CC/C(=N\Nc1nc2ccccc2n1C)c1ccccn1`, the growth is 8.78% (active).
On the same count and under the same terms, to `CC(=O)OCC1O[C@@H](OC(C)=O)[C@@H](NC(=O)NS(=O)(=O)c2ccccc2)C(OC(C)=O)[C@@H]1OC(C)=O` (stereo partly drawn) belongs 92.6%; to `Cc1nc2c(nnn2-c2ccccc2)c2nc(-c3ccccc3)oc(=O)c12`, 92.3%.
Still for that read-out and setting: to `CCc1ccc(C(=Nc2ccc(N(C)C(=O)CN3CCN(C)CC3)cc2)c2c(O)[nH]c3ccc(C(=O)OC)cc23)cc1` belongs -68.4% (active); to `C=C[C@]1(C)C=C2C(=O)[C@@]3(O)OC[C@@]4(CCCC(C)(C)C43O)C2(O)C(O)C1` (stereo partly drawn), 21%; to `CCOC(=O)c1c2c(cn1Cc1ccccc1)-c1oncc1CC2`, 98.8%.
